This is an account of results in PubChem BioAssay (Tox21).

Test [1] in a line: A CellTox Green Cytotoxicity Assay to monitor cytotoxicity in HepG2 cells - 0 hour (AID 1224882). Note: nearly all actives have a fitted effect of over 35% in size. A digest of the protocol: (§1)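 HepG2 cells, 600/well, preincubated 5 h with CellTox Green dye, then exposed to Tox21 compounds in DMSO at 37 C for up to 40 h. Dead-cell DNA fluorescence read at the indicated time point.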
The nature of test [2]: A CellTox Green Cytotoxicity Assay to monitor cytotoxicity in HepG2 cells - 32 hour (AID 1224883). Note: nearly all actives have a fitted effect of over 50% in size. Note: potency is the fitted concentration of half-maximal effect. In a few lines: as §1
Test [3] is described as follows: A CellTox Green Cytotoxicity Assay to monitor cytotoxicity in HEK293 cells - 8 hour (AID 1224884). Note: nearly all actives have a fitted effect of over 35% in size. A digest of the protocol:
(§2)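 HEK293 cells, 600/well, were preincubated 5 hours and then exposed to compounds at 37 C for up to 40 hours. A cell-impermeant cyanine dye staining dead-cell DNA was read by fluorescence at 0, 8, 16, 24, 32 and 40 h time points.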

The nature of test [4]: qHTS RealTime-Glo MT Cell Viability Assay in HepG2 cells - 16 hour (AID 1224885). Note: nearly all actives have a fitted effect of over 50% in size. A digest of the protocol: (§3)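 qHTS, HepG2, 600 cells/well, RealTime-Glo (NanoLuc + prosubstrate) added with cells; 5 h preincubation; DMSO compound addition; 37 C; luminescence at 0/8/16/24/32/40 h.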
Test [5] can be described thus: qHTS RealTime-Glo MT Cell Viability Assay in HEK293 cells - 24 hour (AID 1224886). Note: top concentration of the series differs between compounds; nearly all actives have a fitted effect of over 50% in size. In a few lines: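 Assay medium contained NanoLuc luciferase plus cell-permeant prosubstrate, added with HEK293 cells at 600 cells/well. After 5 h at 37 C/5% CO2 compounds were added; plates stayed at 37 C for 40 h with serial luminescence reads.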
(In general: Quantitative high-throughput screening tests each substance at several concentrations.)

The nature of test [6]: qHTS RealTime-Glo MT Cell Viability Assay in HEK293 cells - 8 hour (AID 1224887). Note: top concentration of the series differs between compounds; nearly all actives have a fitted effect of over 50% in size. In a few lines: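 600 cells/well were plated with the nonlytic NanoLuc/prosubstrate reagent, pre-incubated 5 h, then given 23 nL of compound in DMSO. Incubation at 37 C for 40 h, with luminescence from viable-cell-reduced substrate read repeatedly from 0 h.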
Test [7] in a line: A CellTox Green Cytotoxicity Assay to monitor cytotoxicity in HEK293 cells - 16 hour (AID 1224888). Note: nearly all actives have a fitted effect of over 35% in size. A digest of the protocol: as §2
Test [8] in a line: qHTS RealTime-Glo MT Cell Viability Assay in HepG2 cells - 0 hour (AID 1224889). Note: nearly all actives have a fitted effect of over 50% in size. A digest of the protocol: as §3
Test [9] is described as follows: A CellTox Green Cytotoxicity Assay to monitor cytotoxicity in HepG2 cells - 8 hour (AID 1224890). Note: nearly all actives have a fitted effect of over 45% in size. A digest of the protocol:
as §1

Test [10] is described as follows: qHTS assay to identify small molecule antagonists of the estrogen receptor alpha (ER-alpha) signaling pathway using the BG1 cell line in the presence of 0.1 nM 17-beta-estradiol - cell viability counter screen (AID 1259241). Note: nearly all actives have a fitted effect of over 40% in size. In a few lines:
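Viability in VM7Luc4E2 cells after 22 hr compound exposure under 0.1 nM 17beta-estradiol stimulation, by CellTiter-Fluor.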

A short description of test [11]: qHTS assay to identify small molecule antagonists of the androgen receptor (AR) signaling pathway using the MDA cell line in the presence of 0.5 nM R1881 - cell viability counter screen (AID 1259242). Note: nearly all actives have a fitted effect of over 45% in size. A digest of the protocol: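 MDA-kb2 cells (MMTV-luciferase, AR/GR responsive) were treated with compounds plus 0.5 nM R1881 (final) for 16 hr at 37C, 0% CO2. Viability was then read in the same wells as live-cell protease fluorescence (CellTiter-Fluor, 30 min).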

Test [12] can be described thus: qHTS assay to identify small molecule phospholipidosis (PLD) inducers (AID 1259344; active = well fitted curve in the direction sought with a large enough effect; an effect the other way counts as inactive or inconclusive). A digest of the protocol:
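Quantitative HTS in HepG2: compound plus LipidTOX Red dye for 24 h, paraformaldehyde fixation with Hoechst 33342, widefield high-content imaging; amiodarone as positive and DMSO as negative control.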

Test [13] can be described thus: qHTS assay to identify small molecule HDAC inhibitors - cell viability counter screen (AID 1259365). In a few lines: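 Cytotoxicity was gauged in wild-type HCT-116 cells after a brief 2hr treatment with DMSO-dissolved compounds at 37C and 5% CO2, using CellTiter-Glo luminescence developed for 30min at room temperature.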
The nature of test [14]: qHTS assay to identify small molecule agonists of the sonic hedgehog signaling (Shh) pathway - cell viability counter screen (AID 1259366). Note: nearly all actives have a fitted effect of over 50% in size. A digest of the protocol: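 Stable Gli1-Luc NIH/3T3 clone, 2,000 cells/well. Compound exposure 24hr at 37C. Read-out: CellTiter-Fluor fluorescence.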
Test [15] in a line: qHTS assay to identify small molecule antagonists of the sonic hedgehog signaling (Shh) pathway - cell viability counter screen (AID 1259367). Note: nearly all actives have a fitted effect of over 55% in size. Note: potency is the fitted concentration of half-maximal effect. In a few lines:
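Seed 3T3 Gli1-Luc cells at 2,000 per well; incubate 4 hr; add compound in DMSO, then conditioned medium; incubate at 37C with 5% CO2; add CellTiter-Fluor after 23 hr; read fluorescence 1 hr later.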

A short description of test [16]: qHTS assay to identify small molecule agonists of the sonic hedgehog signaling (Shh) pathway (AID 1259368; calls by dose curve;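 note: NIH/3T3-derived 3T3Gli1-Luc cells carrying a stable Gli1-driven firefly luciferase reporter; series mostly up to about 92 µM; nearly all actives have a fitted effect of over 15% in size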). A digest of the protocol: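 NIH/3T3-derived 3T3Gli1-Luc cells with stably integrated Gli1-driven firefly luciferase, 2,000 cells/well, compounds added after 4 hr. Incubated 24 hr at 37C, 5% CO2; luminescence read after 30 min with luciferase reagent at room temperature.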

The nature of test [17]: qHTS assay to identify small molecule antagonists of the sonic hedgehog signaling (Shh) pathway (AID 1259369; calls by dose curve; note: nearly all actives have a fitted effect of over 45% in size; note: potency is the fitted concentration of half-maximal effect). A digest of the protocol: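 NIH/3T3-derived Gli1-Luc reporter cells plated 4 h, dosed with compound, then stimulated with conditioned medium for 24 h at 37 C. Firefly luciferase luminescence read after 30 min with detection reagent at room temperature.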
The nature of test [18]: qHTS assay to identify small molecule HDAC inhibitors (AID 1259364). For activity change, negative = inhibition: top concentration of the series differs between compounds. Note: nearly all actives have a fitted effect of over 45% in size. Note: potency is the fitted concentration of half-maximal effect. A digest of the protocol: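 Wild-type HCT-116 cells, plated overnight at 37 C, exposed to compounds 2 hr at 37 C; luminogenic HDAC-Glo substrate then added 30 min at room temperature. Luminescence reports relative endogenous class I/II HDAC activity.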
For test [19], the target named is Androgen receptor (Homo sapiens) (UniProt P10275). Kind of test: qHTS assay to identify small molecule antagonists of the androgen receptor (AR) signaling pathway using the MDA cell line in the presence of 0.5 nM R1881 (AID 1259243). Note: nearly all actives have a fitted effect of over 50% in size. In a few lines:
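MDA-kb2 cells (MMTV-luciferase, responsive to AR and GR) at 3,000/well, rested 5 h at 37C, 0% CO2, then given compounds plus 0.5 nM R1881 (final) for 16 hr. Luciferase read with ONE-Glo after 30 min at room temperature.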

Test [20] has as its target Estrogen receptor (Homo sapiens) (UniProt P03372). Kind of test: qHTS assay to identify small molecule antagonists of the estrogen receptor alpha (ER-alpha) signaling pathway using the BG1 cell line in the presence of 0.1 nM 17-beta-estradiol (AID 1259244). Note: nearly all actives have a fitted effect of over 50% in size. In a few lines:
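VM7Luc4E2 cells (endogenous full-length ER-alpha, 4×ERE-luciferase), kept 5 days in phenol red-free, charcoal-stripped FBS medium; 4,000 cells/well. Compounds added with 0.1 nM (final) 17beta-estradiol, 22 hr at 37C; luminescence read with ONE-Glo after 30 min.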

Values joined by “and” are separate entries in the source; they are usually repeats but may differ in a detail not shown here. Identical values can stand only once. Records with an inconclusive call do not appear. More than one record can exist for a structure, and the calls need not agree. Active and inactive are the calls of the source. Unless noted, calls come from the whole dose curve; as a rule, active = well fitted curve in the direction sought with a large enough effect in the repeat runs; inconclusive = weak or mixed curves; inactive = no such curve, though single readings can be large; an effect the other way counts as inactive or inconclusive.
% is set by controls: 0 for no effect and ±100 for the full control effect.

Chain of Estrogen receptor (Homo sapiens) (P03372 whole entry, looked up): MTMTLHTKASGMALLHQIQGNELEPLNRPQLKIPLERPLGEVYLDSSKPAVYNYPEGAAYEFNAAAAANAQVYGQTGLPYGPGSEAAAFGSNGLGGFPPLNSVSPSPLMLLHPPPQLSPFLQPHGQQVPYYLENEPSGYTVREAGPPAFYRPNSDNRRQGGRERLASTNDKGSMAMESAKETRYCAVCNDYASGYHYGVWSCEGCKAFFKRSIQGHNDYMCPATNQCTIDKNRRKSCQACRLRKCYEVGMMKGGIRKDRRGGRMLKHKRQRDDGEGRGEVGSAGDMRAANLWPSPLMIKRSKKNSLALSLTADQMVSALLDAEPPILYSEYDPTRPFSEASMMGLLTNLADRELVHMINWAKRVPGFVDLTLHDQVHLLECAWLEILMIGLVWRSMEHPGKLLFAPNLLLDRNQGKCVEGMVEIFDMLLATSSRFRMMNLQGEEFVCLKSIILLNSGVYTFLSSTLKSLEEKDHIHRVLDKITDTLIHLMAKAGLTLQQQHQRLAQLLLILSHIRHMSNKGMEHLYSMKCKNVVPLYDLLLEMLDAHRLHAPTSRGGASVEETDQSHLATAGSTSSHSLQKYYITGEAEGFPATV
Chain of Androgen receptor (Homo sapiens) (P10275 whole entry, looked up): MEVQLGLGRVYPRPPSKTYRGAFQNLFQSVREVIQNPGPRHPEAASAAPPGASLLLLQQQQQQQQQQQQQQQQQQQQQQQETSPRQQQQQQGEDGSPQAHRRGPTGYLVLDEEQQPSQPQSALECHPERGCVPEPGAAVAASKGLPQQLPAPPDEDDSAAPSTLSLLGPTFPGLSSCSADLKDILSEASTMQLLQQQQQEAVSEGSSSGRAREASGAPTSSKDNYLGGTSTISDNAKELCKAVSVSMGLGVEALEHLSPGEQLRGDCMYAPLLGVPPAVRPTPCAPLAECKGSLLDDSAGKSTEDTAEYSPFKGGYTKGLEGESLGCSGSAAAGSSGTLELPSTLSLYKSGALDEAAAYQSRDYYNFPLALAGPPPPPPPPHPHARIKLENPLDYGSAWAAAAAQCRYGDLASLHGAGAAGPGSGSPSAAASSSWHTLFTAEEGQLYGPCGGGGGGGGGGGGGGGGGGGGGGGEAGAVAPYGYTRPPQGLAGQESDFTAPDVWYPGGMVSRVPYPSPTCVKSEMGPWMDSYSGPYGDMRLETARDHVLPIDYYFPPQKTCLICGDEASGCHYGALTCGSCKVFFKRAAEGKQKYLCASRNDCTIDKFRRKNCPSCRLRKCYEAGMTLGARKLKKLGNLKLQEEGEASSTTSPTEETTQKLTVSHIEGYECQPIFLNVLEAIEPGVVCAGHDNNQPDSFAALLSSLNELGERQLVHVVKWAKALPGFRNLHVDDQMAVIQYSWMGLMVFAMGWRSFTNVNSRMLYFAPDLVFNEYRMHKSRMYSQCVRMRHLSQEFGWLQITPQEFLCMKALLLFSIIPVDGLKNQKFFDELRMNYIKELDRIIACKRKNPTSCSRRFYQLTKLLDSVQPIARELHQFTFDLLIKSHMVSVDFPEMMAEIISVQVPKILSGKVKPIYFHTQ

As for `NC(Cc1ccc(Cl)cc1)C(=O)O` (stereo not drawn), the cytotoxicity in test [1] is -3.58% [at 0.29 µM] (inactive). In addition, the cytotoxicity increase in test [2] was -4.66% [at 0.29 µM] (inactive); in test [3], 5.18% [at 0.29 µM] (inactive); in [9], -8.44% [at 0.29 µM] (inactive). Also, the activity change, negative = cytotoxic in [4] is -3.04% [at 0.29 µM] (inactive). For the same compound, the activity change, negative = cytotoxicity in test [5] is 9.19% [at 0.29 µM] (inactive); in test [6], 10.3% [at 0.29 µM] (inactive); in test [8], -2.96% [at 0.29 µM] (inactive); in [10], 0.121% [at 0.349 µM] (inactive); in test [13], 1.43% [at 0.349 µM] (inactive). In addition, the activity change in test [7] is -4.15% [at 0.29 µM, stronger effect = higher value] (inactive); in test [16], -0.363% [at 0.349 µM, stronger effect = higher value] (inactive). Besides, the viability change, negative = cytotoxic in [11] is 4.52% [at 0.349 µM] (inactive); in [14], 0.958% [at 0.349 µM] (inactive); in [15], 2.83% [at 0.349 µM] (inactive). Also, in test [12], the Potency entry was “inactive”. The activity change, negative = inhibition in [17] was 23.4% [at 0.349 µM] (inactive).
For `NC(N)=NC(=O)Cc1c(Cl)cccc1Cl`, the Potency result in [1], in [2], in test [3], in test [4], in test [5] and in [6] was “inactive” each time. Besides, the Potency result in test [7], in test [8], in test [9], in test [10], in [12] and in test [18] was “inactive” in each case. For the same compound, the Potency result in test [13], in test [15], in [16] and in test [17] was “inactive” each time.
On to `O=Cc1ccc(Cl)cc1`, for which the Potency result in test [1], in test [2], in test [3], in [4], in test [5] and in [6] was “inactive” throughout. Moreover, the Potency entry in test [7], in test [8], in test [9], in test [10], in test [19] and in test [18] was “inactive” each time. Further, the Potency entry in test [13], in [14], in test [15], in test [16] and in test [17] was “inactive” throughout.
Consider `CC(C)CCOC(=O)c1ccc(N(C)C)cc1`, for which the Potency result in test [1], in test [2], in [3], in [4], in test [5] and in test [6] was “inactive” each time. For the same compound, the Potency entry in test [7], in [8], in test [9], in test [10], in test [20] and in test [12] was “inactive” in each case. Also, the Potency entry in test [13], in test [14], in [15], in test [16] and in [17] was “inactive” throughout.
`O=C(OCc1ccccc1)c1ccc(O)cc1`: the Potency entry in test [1], in test [3], in test [4], in test [5], in test [6] and in test [7] was “inactive” in each case. Besides, the Potency result in test [8], in [9], in test [10], in test [20], in test [12] and in test [13] was “inactive” in each case. In [14], the Potency result was “inactive”. Also, the Potency is 49 µM (active) and inactive in test [2]; 12.2 µM (active) and 11.9 µM (active) in [18]; 68.6 µM (active) and inactive in test [15]; 43.3 µM (active) and inactive in test [17].
On to `COc1ccc(COC(C)=O)cc1`, for which the Potency entry in [1], in [2], in test [3], in test [4], in test [5] and in [6] was “inactive” in each case. The Potency entry in test [7], in test [8], in [9], in test [10], in [13] and in test [14] was “inactive” throughout. The Potency result in test [15] and in [17] was “inactive” each time.
